Experimental data from PubChem BioAssay AID1159580 (chemical genetic matrix, 2015).
Several values for one entry are separate records, joined by “and”; a condition that tells them apart may be missing. Equal entries are not always repeated. The campaign covered roughly 5,500 compounds. About 2,000 (36%) were called active. About 18% were inconclusive and are not listed. Cut-off read from the data, not from the text of the source: active = normalized growth mostly below about 0.91 (no sharp cut-off); inconclusive = no clear call, values can overlap the other calls; inactive = mostly above about 0.92. The list shows a part of the results.

Assay: chemical genetic growth profiling, strain panel (AID 1159580);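 note: tested at 20 µM; growth read once vehicle control cultures reached saturation at 30 °C; 1 = growth at the plate median or of vehicle wells; lower values mean less growth of the strain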
Settings: S. cerevisiae deletion strains, growth OD

Measured: normalized growth

Cc1c(NC(=O)c2cccnc2)c(=O)n(-c2ccccc2)n1C
inactive: locus YAL013W, strain DEP1, hits give low values 0.996 | locus YAL021C, strain ccr4, hits give low values 1.02 | locus YAL026C, strain drs2, hits give low values 0.999 | locus YAL030W, strain snc1, hits give low values 1 | locus YBL061C, strain skt5, hits give low values 1 | locus YBR009C, strain hhf1, hits give low values 0.966 | locus YBR021W, strain FUR4, hits give low values 1.03 | locus YBR023C, strain chs3, hits give low values 1.01 | locus YBR171W, strain sec66, hits give low values 1 | locus YBR229C, strain ROT2, hits give low values 0.964 | locus YBR231C, strain swc5, hits give low values 1.01 | locus YBR279W, strain paf1, hits give low values 0.999 | locus YCL011C, strain gbp2, hits give low values 1 | locus YCL016C, strain dcc1, hits give low values 0.999 | locus YCL029C, strain bik1, hits give low values 0.997 | locus YCL061C, strain MRC1, hits give low values 1 | locus YCL069W, strain vba3, hits give low values 0.989 | locus YCR088W, strain abp1, hits give low values 0.997 | locus YDL005C, strain med2, hits give low values 1 | locus YDL035C, strain GPR1, hits give low values 0.992 | locus YDL040C, strain nat1, hits give low values 0.988 | locus YDL074C, strain BRE1, hits give low values 0.949 | locus YDL101C, strain DUN1, hits give low values 0.981 | locus YDL134C, strain PPH21, hits give low values 1.01 | locus YDL185W, strain tfp1, hits give low values 0.983 | locus YDL192W, strain arf1, hits give low values 0.994 | locus YDR001C, strain nth1, hits give low values 0.992 | locus YDR069C, strain doa4, hits give low values 1.01 | locus YDR101C, strain arx1, hits give low values 0.988 | locus YDR137W, strain rgp1, hits give low values 0.992 | locus YDR159W, strain sac3, hits give low values 1 | locus YDR162C, strain NBP2, hits give low values 1 | locus YDR195W, strain ref2 0.998 | locus YDR297W, strain sur2, hits give low values 0.999 | locus YDR318W, strain mcm21, hits give low values 1 | locus YDR334W, strain swr1, hits give low values 0.999 | locus YDR335W, strain msn5, hits give low values 0.997 | locus YDR388W, hits give low values 1 | locus YDR392W, strain spt3, hits give low values 0.934 | locus YDR502C, strain sam2, hits give low values 0.994 | locus YEL003W, strain gim4, hits give low values 1 | locus YEL037C, strain rad23, hits give low values 0.994 | locus YEL061C, strain CIN8 (second series), hits give low values 1 | locus YEL061C, strain CIN8, hits give low values 0.98 | locus YER015W, strain faa2, hits give low values 1 | locus YER016W, strain bim1, hits give low values 1 | locus YER110C, hits give low values 0.997 | locus YER111C, strain swi4, hits give low values 0.997 | locus YER155C, strain BEM2 (second series), hits give low values 1.02 | locus YER155C, strain BEM2, hits give low values 1 | locus YER167W, strain BCK2, hits give low values 1 | locus YFR010W, strain ubp6, hits give low values 0.997 | locus YGL078C, strain dbp3, hits give low values 0.988 | locus YGL086W, strain mad1, hits give low values 0.985 | locus YGL167C, strain pmr1, hits give low values 1 | locus YGL173C, strain kem1, hits give low values 1.01 | locus YGL227W, strain vid30, hits give low values 0.998 | locus YGL240W, strain doc1, hits give low values 1.01 | locus YGL248W, strain PDE1, hits give low values 0.974 | locus YGL253W, strain hxk2, hits give low values 1 | locus YGR078C, strain PAC10, hits give low values 0.97 | locus YGR135W, strain pre9, hits give low values 1.07 | locus YGR252W, strain gcn5, hits give low values 1.02 | locus YHR013C, strain ard1, hits give low values 0.96 | locus YHR027C, strain rpn1, hits give low values 1.01 | locus YHR030C, strain SLT2, hits give low values 1 and 1.04 | locus YHR079C, strain IRE1 (second series), hits give low values 0.992 | locus YHR079C, strain IRE1, hits give low values 1.02 | locus YHR094C, strain hxt1, hits give low values 0.998 | locus YHR129C, strain ARP1, hits give low values 1 | locus YHR142W, strain chs7, hits give low values 1 | locus YHR200W, strain rpn10, hits give low values 0.992 | locus YIL066C, strain RNR3, hits give low values 0.974 | locus YIL073C, strain SPO22, hits give low values 1.04 | locus YIL125W, strain kgd1, hits give low values 0.987 | locus YIR030C, strain dcg1, hits give low values 0.999 | locus YJL092W, strain hpr5, hits give low values 1 | locus YJL095W, strain BCK1 (second series), hits give low values 1 | locus YJL095W, strain BCK1, hits give low values 0.964 and 1.04 | locus YJL115W, strain asf1, hits give low values 1 | locus YJL129C, strain trk1, hits give low values 1.01 | locus YJL134W, strain LCB3, hits give low values 0.995 | locus YJL154C, strain vps35, hits give low values 0.989 | locus YJL164C, strain tpk1, hits give low values 1.01 | locus YJL166W, strain qcr8, hits give low values 1.01 | locus YJL168C, strain set2, hits give low values 0.987 | locus YJL187C, strain SWE1 (second series), hits give low values 0.95 | locus YJL187C, strain SWE1, hits give low values 0.999 | locus YJR043C, strain POL32, hits give low values 0.924
